Measured values taken from PMC4336329 (PLoS ONE, 2015).
The campaign covered roughly 310,000 compounds. About 14,000 (4.5%) showed an effect of 50% or more. The effect is printed as a negative number. For the sample, strong results were picked, then their nearest neighbours and some compounds at random.

What follows are molecules tested against human ether-à-go-go-related gene (hERG) potassium channel (human, UniProt Q12809) (assay: primary screen, population patch clamp on CHO cells stably expressing hERG; higher = less effect of the substance).
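Note: peak tail current of the secondary pulse compared with the same well before compound.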

Chain of human ether-à-go-go-related gene (hERG) potassium channel (Q12809 whole entry, looked up): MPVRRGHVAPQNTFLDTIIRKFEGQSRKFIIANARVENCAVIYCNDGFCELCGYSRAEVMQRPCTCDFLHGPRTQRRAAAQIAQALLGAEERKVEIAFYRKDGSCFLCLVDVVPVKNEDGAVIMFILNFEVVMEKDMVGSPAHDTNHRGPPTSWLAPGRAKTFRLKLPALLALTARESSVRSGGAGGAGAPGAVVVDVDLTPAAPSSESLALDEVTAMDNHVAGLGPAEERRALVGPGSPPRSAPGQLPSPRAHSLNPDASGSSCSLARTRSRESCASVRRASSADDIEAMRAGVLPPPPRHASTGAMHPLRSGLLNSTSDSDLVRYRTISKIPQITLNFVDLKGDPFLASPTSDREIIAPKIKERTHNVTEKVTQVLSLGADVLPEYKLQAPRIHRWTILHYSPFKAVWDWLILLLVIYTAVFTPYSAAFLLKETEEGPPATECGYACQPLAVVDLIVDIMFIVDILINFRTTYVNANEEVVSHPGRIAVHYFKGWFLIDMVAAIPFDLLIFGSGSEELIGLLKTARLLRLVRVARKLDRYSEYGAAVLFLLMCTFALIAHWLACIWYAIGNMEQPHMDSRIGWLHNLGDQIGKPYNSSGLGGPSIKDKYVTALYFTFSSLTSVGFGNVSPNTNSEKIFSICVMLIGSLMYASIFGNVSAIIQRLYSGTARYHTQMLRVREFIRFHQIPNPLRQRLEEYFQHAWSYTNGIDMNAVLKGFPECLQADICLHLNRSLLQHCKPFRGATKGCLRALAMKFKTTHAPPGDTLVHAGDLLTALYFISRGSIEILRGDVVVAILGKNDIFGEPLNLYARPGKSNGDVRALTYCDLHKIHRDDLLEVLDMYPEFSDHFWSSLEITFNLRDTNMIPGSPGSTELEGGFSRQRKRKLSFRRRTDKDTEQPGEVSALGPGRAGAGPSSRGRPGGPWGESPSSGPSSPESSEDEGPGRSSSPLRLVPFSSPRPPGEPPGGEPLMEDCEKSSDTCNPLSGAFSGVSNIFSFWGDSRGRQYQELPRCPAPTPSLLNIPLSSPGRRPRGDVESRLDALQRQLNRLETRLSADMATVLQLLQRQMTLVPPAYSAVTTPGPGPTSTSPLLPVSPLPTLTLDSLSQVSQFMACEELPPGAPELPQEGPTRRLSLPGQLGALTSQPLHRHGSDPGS

SMILES | hERG current change (%, negative = inhibition) at 10uM
Cc1ccc(C2=NN(CC(=O)O)C(=O)CC2)cc1 | -51.4%
COc1cc(C(=O)Nc2c(C(=O)N3CCOCC3)oc3ccccc23)cc(OC)c1OC | -10%
CCOC(=O)C1CCCNC1=O (stereo not shown) | 14.8%
CCCCC(=O)Nc1cc(C)c2c(=O)oc3ccccc3c2n1 | 4.39%
COc1cc(CNCc2ccccn2)ccc1OCC(N)=O.Cl | -0.0507%
C/C(=N\NC(=O)COc1ccccc1[N+](=O)[O-])c1cccs1 | 10.3%
Cc1ccc(-c2nc(CN(C)C)cc(CN(C)C)c2O)cc1.Cl | -14.6%
Cc1ccccc1CNC(=O)CC1C(=O)NCCN1CC1CCCCC1 (stereo not shown) | 6.33%
CCOC(=O)C1CCN(CCCSc2ccc(Cl)cc2)CC1.Cl | -72.7%
Cc1cc(S(=O)(=O)NC(C)C)ccc1OCC(=O)N1CCN(Cc2ccc3c(c2)OCO3)CC1 | -27.6%
Cc1ccccc1NC(=S)NC(C)C(c1ccccc1)N1CCN(C)CC1 (stereo not shown) | -12.5%
CCOC(=O)C1(CC2CC2)CCN(Cc2cnc(N(C)C)s2)CC1 | -22.1%
CC(C)(C)c1ccccc1NC(=O)COC(=O)CN1C(=O)NC2(CCCC2)C1=O | 15.8%
O=C(CCCCCl)Nc1c2c(nc3ccccc13)CCC2 | -23.6%
C/C(=C/c1ccccc1)C(=O)N1CCN(c2ccccc2)CC1 | -16.2%
CCOc1ccc(N2CC(C(=O)Nc3cc(Cl)ccc3-n3cncn3)CC2=O)cc1 (stereo not shown) | -64.2%
CCOC(=O)Cc1csc(NC(=O)COc2ccc3c(c2)CCC3)n1 | -1.14%
Cc1onc(-c2ccccc2)c1C(=O)N(C)CCc1ccccn1 | 7.12%
CCOc1ccc(NC(=O)CSc2ccc(-c3cccnc3)nn2)cc1 | -5.55%
COc1ccc(NC(=S)N(CCN(C)C)C(C)c2ccco2)cc1 (stereo not shown) | -16.6%
O=C(c1cc(C2CC2)on1)N1CCN(c2ccc(F)cc2)CC1 | -43.4%
N#C/C(C(=O)N1CCOCC1)=c1/s/c(=C\c2ccccn2)c(=O)n1-c1ccccc1 | 17.6%
COC(=O)CC(NC(=S)NC(=O)c1ccccc1)c1ccc(Br)cc1 (stereo not shown) | 6.8%
COc1ccc(C2c3cc(OC)c(OC)cc3CCN2C(=O)c2ccccc2)cc1OC (stereo not shown) | 2.95%
Cc1cc(C)cc(OCC(=O)NC2CCCc3ccccc32)c1 (stereo not shown) | -1.2%
O=C(/C=C/c1ccco1)NC(=S)Nc1ccccn1 | -3.42%
Cc1ccc(C(C(=O)NC2CCCCC2)N(C(=O)c2csnn2)C2CC2)o1 (stereo not shown) | -57.6%
CN1C(C(=O)NCC2CC2)CC2Cn3c(nc4cc5ccccc5cc43)C21 (stereo not shown) | -21.2%

SMILES | hERG current change (%, negative = inhibition) at 10uM
C/C(=N\OCc1ccccc1C#N)c1cc2ccccc2o1 | 0.146%
NC(=S)N/N=C/c1coc2ccc(F)cc2c1=O | 10.3%
Fc1ccc(-c2nnc(SCc3cccnc3)o2)cc1 | -3.91%
N#Cc1ccc(OCC(=O)OCCCOC(=O)COc2ccc(C#N)cc2)cc1 | -66.8%
O=C(NC1CCCCC1)c1ccccc1NC(=O)C1CC(=O)N(c2ccc(Cl)cc2)C1 (stereo not shown) | 2.36%
CCCn1c(=N)n(CC(O)COc2cccc(C)c2)c2ccccc21.Cl (stereo not shown) | -71.3%
CCCS(=O)(=O)N1CCCC(C(=O)N2CCC(Cc3ccccc3)CC2)C1 (stereo not shown) | -19.9%
O=S(=O)(NCCCSc1ccccc1)c1ccccc1F | -79.6%
Cc1cc(NS(=O)(=O)c2ccc(NC(=O)N[C@H](C(=O)O)C(C)C)cc2)no1 | 29.3%
O=C(c1ccc2c(c1)OCO2)N1CCOCC1 | 17.5%
O=C(NCC1CCCN(C(=O)CN2CCCCC2)C1)c1ccccc1Cl (stereo not shown) | 13%
COc1ccc(CC2(CO)CCN(Cc3cc4ccccc4o3)CC2)cc1 | -52.2%
COc1cccc2c(N/N=C/c3ccccc3)cc(C)nc12 | -9.04%
CCOc1ccc(C(=O)Nc2ccccc2N2CCN(C(=O)c3ccccc3)CC2)cc1[N+](=O)[O-] | -83.3%
CC(C)Oc1ccc(N2CC(C(=O)Nc3ccccc3F)CC2=O)cc1 (stereo not shown) | -17.2%
O=C(O)CCC(=O)c1ccc2c(c1)OCCO2 | 1.89%
Cc1c(NC(=O)C(C)OC(=O)c2cc3c4ccccc4n(C)c3s2)c(=O)n(-c2ccccc2)n1C (stereo not shown) | -68.5%
CCOc1cc(N2CCOCC2)c(OCC)cc1NC(=O)CN1C(=O)NC(C)(C2CC2)C1=O (stereo not shown) | 26.8%
O=c1ccc(-c2nc3ccccc3n2Cc2ccccc2Cl)c[nH]1 | -11.9%
Cc1cc(C)cc(-n2ncc3c2CCCC3NC(=O)c2cc(C)[nH]n2)c1 (stereo not shown) | -67.5%
COc1ccccc1C(=O)NC(C)c1ccccc1 (stereo not shown) | 18.6%
CN1CCN(c2nc(Nc3ccccc3)nc(N)c2[N+](=O)[O-])CC1 | -40.6%
CC(O)CC(C(=O)NNc1ccccc1)C(=O)NNc1ccccc1 (stereo not shown) | 21%
CCOC(=O)C(NC(=O)C1CCCN1C(=O)OCc1ccccc1)C(=O)OCC (stereo not shown) | -0.938%
c1ccc(N2CCN(Cc3ccc4c(c3)OCO4)CC2)nc1 | -8.79%
NC(=O)N/N=C/c1ccccc1OCC(=O)NCc1ccccc1 | -3.76%
COc1cccc(CNCc2ccc(OC)cc2OC)c1.O=C(O)C(=O)O | -14.1%
